Reference: PubChem BioAssay AID1347417 (National Center for Advancing Translational Sciences (NCATS), 2020)
Out of some 120,000 compounds screened, about 5,300 (4.4%) were called active. About 22% were inconclusive and are not listed. For the sample, actives were picked, then their nearest neighbours and some compounds at random. A number with no mark means an inactive call. The call rests on the fitted dose curve; in most records, active means well fitted inhibition curve with a large enough effect; inconclusive means small, poorly fitted or top-dose-only effect; inactive means no such curve, though single readings can be large or run the other way.
Potency means the concentration at half of the fitted maximal effect.

Assay: qHTS Primary assay for Inhibitors of Plasmodium falciparum Dd2 growth in vitro; further: nearly all actives have a fitted effect of over 65% in size;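 on activity, negative = inhibition: plate controls were DMSO vehicle for no effect and reference drug for full effect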
Conditions: P. falciparum Dd2 growth, SYBR Green, 72 h; series mostly up to 28.9 µM; activity, negative = inhibition: at the top concentration
Summary of the method: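 Infected erythrocytes (Dd2, 0.3% parasitemia, 2.5% hematocrit final) are added to compound in RPMI-1640/Albumax II medium, grown 72 h at 37C in low oxygen, then lysed with saponin/Triton-X containing SYBR Green and read by fluorescence.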
For `Cc1ccccc1NC1CCn2c(nc(C)c2C(=O)Nc2ccc(F)cc2)C1` (stereo not drawn), the “outcome” value was “inactive”.
With `CC(C)OC(=O)c1ccc(NC(=O)Cn2nc3c(cc2=O)CCCCC3)cc1` the “activity, negative = inhibition” value was -15.3%.
With `C[C@@H](NC(=O)COc1ccccc1)c1c(-c2ccc(F)cc2)noc1C(=O)O` the “activity, negative = inhibition” value was -15.6% [at 44.1 µM].
In the case of `COc1ccc(N2CCN(CCCNC(=O)C3(CCO)CC34CCOCC4)CC2)cc1` (stereo not drawn), the “outcome” value is reported as “inactive”.
In the case of `COc1ccc(CNC(=O)Cn2cccc2-c2nc(-c3ccc(F)cc3)no2)cc1`, the “activity, negative = inhibition” value is reported as 47.4%.
For `COc1ccc(N2CCN(C(=O)c3c(C)oc4nc(C)nc(N5CCCC5)c34)CC2)cc1`, the “activity, negative = inhibition” value was 11.3%.
For `Oc1ccccc1CN1CCOC[C@H]1c1ncc(-c2ccc(C(F)(F)F)cc2)[nH]1`, the Potency was 1.26 µM (active).
In the case of `OCc1ccc(-c2cc(-c3cccnc3)c3cncn3c2)cc1`, the “activity, negative = inhibition” value is reported as -25% [at 44.1 µM].
With `COc1cc(Nc2nc(-c3ccc(OC)c(OC)c3)nc3ccccc23)cc(OC)c1` the Potency was 8.91 µM (active).
For `O=C(c1ccccc1)N1Cc2ccccc2NC(=O)C12CCNCC2`, the “activity, negative = inhibition” value was 11.4%.
With `CN(C)c1ccc(NC(=O)CSc2nc(-c3ccco3)cc(C(F)(F)F)n2)cc1` the “activity, negative = inhibition” value was -7.33%.
In the case of `Cc1ccc(CN2CCCN(Cc3ccncc3)C(c3ccccc3)CC(=O)NCC2)s1` (stereo not drawn), the Potency is reported as 1 µM (active).
In the case of `COCCOC1CN(C2CCN(C(=O)C3CCOCC3)CC2)C12CCCCC2` (stereo not drawn), the “outcome” value is reported as “inactive”.
In the case of `Cc1c(Cl)cccc1NC(=O)C1CCCN(c2ncnc3onc(C)c23)C1` (stereo not drawn), the “activity, negative = inhibition” value is reported as -4.54%.
In the case of `O=C1NCCCCCN(C(=O)NCCc2ccccc2)[C@H]2CCC[C@@H]12`, the “activity, negative = inhibition” value is reported as 1.93%.
In the case of `CCOC(=O)c1c(C)[nH]c(CCC(=O)Nc2ccc(OC)c(OC)c2)c1C`, the “activity, negative = inhibition” value is reported as -10.2%.
For `Cc1ccc(C(=O)Nc2ccc3c(N4CCCCC4)ncnc3c2)s1`, the Potency was 5.01 µM (active).
For `CC(C)CCN1C(=O)CC[C@]2(C(=O)N3CCN(C)CC3)CCCC[C@@H]12`, the Potency was 11.2 µM (active).
In the case of `O=C1CC2(CCN(C(=O)CCn3ccccc3=O)C2)C(=O)N1` (stereo not drawn), the “outcome” value is reported as “inactive”.
With `COc1ccc(CNC(=O)NCC(=O)N2CCCCCCNC(=O)CC2c2ccccc2)cc1` (stereo not drawn) the Potency was 8.91 µM (active).
In the case of `CN1C(=O)CC[C@]2(C(=O)NCC3CCCCC3)CCCC[C@@H]12`, the “activity, negative = inhibition” value is reported as 6.63%.
With `CCN1c2cc(C(=O)NCc3ccc(OC)cc3OC)ccc2C(=O)N2CCCCCC21` (stereo not drawn) the Potency was 4.47 µM (active).
For `Cc1ccc(CN2CCCOCCNC(=O)CC2)o1`, the “activity, negative = inhibition” value was 52.5%.
In the case of `COc1ccc(CCC(=O)N2CCC(Cc3nncn3C(C)C)C2)cc1` (stereo not drawn), the “activity, negative = inhibition” value is reported as -17.8%.
For `CCOC(=O)N1CCc2c(sc3c2C(=O)NC(c2ccccc2F)N3)C1` (stereo not drawn), the “outcome” value was “inactive”.
With `Cc1ccccc1CSc1nc(-c2ccccc2)nc2c1Cc1c(CO)cnc(C)c1O2` the Potency was 3.98 µM (active).
With `Cc1cnc(CCNC(=O)c2cn(C)cn2)n1C1CC1` the “activity, negative = inhibition” value was -21%.
In the case of `CCN(CC)c1ccc(NC(=O)CN2CCN(CC(=O)Nc3ccc(Cl)cc3)CC2)cc1`, the Potency is reported as 8.91 µM (active).
For `COCc1nc2nccc(-c3ccccc3)n2n1`, the “activity, negative = inhibition” value was 11.9%.
For `O=C(c1ccccn1)N1C[C@@H]2OCC(=O)N(CC3CC3)[C@@H]2C1`, the “activity, negative = inhibition” value was 0.941% [at 44.1 µM].
For `Cc1ccccc1CN1CCC(CNC(=O)c2cc3ccc4cccnc4c3[nH]2)CC1`, the Potency was 10 µM (active).
For `CCOc1cccc2cc(-c3cn4c(n3)sc3cc(C)ccc34)c(=O)oc12`, the “activity, negative = inhibition” value was 51.3%.
With `O=C(NCc1ccc2c(c1)OCO2)c1noc(-c2ccc(F)cc2)n1` the “outcome” value was “inactive; activator; fitted 3.9811 uM”.
In the case of `Cc1c(Cl)cccc1NC(=O)C1CCCN(C(=O)c2cnn(-c3ccccc3)c2-n2cccc2)C1` (stereo not drawn), the “outcome” value is reported as “inactive”.
In the case of `CCOC(=O)N1CCC(N2CCN(c3cc(C(C)C)nc(C)n3)CC2)CC1`, the “activity, negative = inhibition” value is reported as -26.4%.
In the case of `Cn1c(=O)n(C)c2cc(NS(=O)(=O)c3ccc(F)cc3)ccc21`, the “activity, negative = inhibition” value is reported as 33%.
In the case of `NC(=O)c1ccc(OC2CCN(C(=O)CCc3ccccc3)C2)nc1` (stereo not drawn), the “activity, negative = inhibition” value is reported as -6.28%.
With `COC1C(=O)N(C2CCN(Cc3ccc(O)cc3)CC2)C12CCOCC2` (stereo not drawn) the “outcome” value was “inactive”.
For `CCn1c(=O)c2cc(C(=O)NCCc3ccc(Cl)cc3)sc2c2ccccc21`, the “activity, negative = inhibition” value was 5.17%.
With `OC1(CN2CCC(CCn3cccn3)CC2)CNCCOC1` (stereo not drawn) the “activity, negative = inhibition” value was -13.6%.
With `Cc1ccc(C)c(N2CCN(C(=O)Cc3c(C(=O)O)c(C)cn3C)CC2)c1` the “activity, negative = inhibition” value was 4.31%.
In the case of `CC1=C[C@@H](CN2CCC(O)CC2)[C@H](C(C)C)C[C@H]1Cc1nnc(-c2ccccc2F)o1`, the Potency is reported as 8.91 µM (active).
In the case of `COC1CCN(C(=O)c2c(-c3cnn(C)c3NCc3cccnc3)noc2C)CC1`, the “activity, negative = inhibition” value is reported as -23.5% [at 44.1 µM].
With `CC(=O)NCCc1ncc(C)n1C1CCCCC1` the “activity, negative = inhibition” value was -23.6%.
For `O=C(Nc1cccc(Cl)c1)[C@@H]1C[C@@H](c2ccc(F)cc2)N([S+](=O)([O-])c2cccnc2)C1`, the “outcome” value was “inactive; activator; fitted 4.4668 uM”.
With `CC1=C[C@@H](CNC(C)C)[C@H](C(C)C)C[C@H]1Cc1nnc(-c2ccc(N(C)C)cc2)o1` the Potency was 3.55 µM (active).
In the case of `COc1cc2[nH]c(=O)n(Cc3ccc(C(=O)NCc4ccc(C)cc4)cc3)c(=O)c2cc1OC`, the “activity, negative = inhibition” value is reported as -25%.
For `CNC(=O)[C@@H]1C[C@H](n2cc(CN(C)C(=O)c3cccc(F)c3F)nn2)CN1`, the “activity, negative = inhibition” value was 18.4%.
